Myeloid diff MLP: myeloid differentiation induction; actives 1% (n = 360,000); ER-HoxA9 myeloid progenitors, lysozyme-GFP differentiation, flow cytometry; calls only at 10 µM;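 active = normalized GFP-positive differentiation at or above the plate's own cutoff, the solvent-only control mean plus 3 SD; inconclusive = no clear call, values can overlap the other calls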;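 note: cells exposed to compound for four days before flow analysis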
GC-B act: GC-B (human) receptor activation; HEK293-GC-B cells, CNP EC30, cGMP TR-FRET; 0% at EC30 CNP, 100% saturating CNP; AID 1920062; activation, % at 10 µM; P20594; actives 0.11% (n = 370,000);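 active = activation at 10 µM reaching about 35% in either raw or pattern-adjusted values, limit read from the data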
NPR1 activator: GC-A (human) enzyme activation. P16066. HEK293 GC-A cells, cGMP TR-FRET, EC30 ANP; 0% at EC30 ANP, 100% saturating ANP. activation, % at 10 µM. actives 0.14% (n = 370,000). AID 1671463; in the data active = activation above about 40%
Exocytosis inh: lytic granule exocytosis inhibition | TALL-104 LAMP-1 surface exposure, flow cytometry; cells stimulated with thapsigargin and PMA | inhibition, % at 10 µM | actives 0.66% (n = 360,000);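 active = inhibition above about 55%, limit read from the data; inconclusive = no clear call, values can overlap the other calls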
Granule exo CP1: lytic granule exocytosis inhibition; shares compounds with Exocytosis inh; TALL-104 cells, LAMP-1 externalization, flow cytometry; stimulated with PMA plus thapsigargin; actives 11% (n = 1,500); AID 651954; inhibition, % at 10 µM; in the data active = inhibition above about 60%;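 note: 0% = stimulated vehicle wells and 100% = unstimulated wells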
* = called active by the depositor; i = inactive; ? = inconclusive; nt = not tested or not shown. In the library only some 1.8% were active in any assay of this set; here they are far more common.

SMILES	Myeloid diff MLP	GC-B act	NPR1 activator	Exocytosis inh	Granule exo CP1
O=C(CCC(=O)N1CCCc2ccccc21)N1CCN(S(=O)(=O)c2ccccc2)CC1	i	0.0	1.1	0.6	nt
CCn1c(=O)c2c3c(sc2n2c(SCc4ccc(F)cc4)nnc12)CCCC3	i	-2.1	-1.5	56.3*	-2.3
CCOC(=O)C1CCN(C(=O)/C(C)=C\c2ccccc2)CC1	i	0.1	-3.1	-1.0	nt
CSc1ncc(Cl)c(C(=O)Nc2cccnc2)n1	i	0.1	0.6	79.4*	-4.3
O=C(Nc1cc(Cl)cc(Cl)c1)N[C@@H]1CC[C@@H](CCNS(=O)(=O)c2cccc(F)c2)O[C@@H]1CO	i	-1.9	2.3	-4.5	nt
O=C(O)Cc1ccc(C(=O)c2ccc(Cl)cc2Cl)s1	i	2.7	5.4	-2.5	nt
O[C@H](COc1cccc(C(F)(F)F)c1)CN1CCC(C(O)(c2ccccc2)c2ccccc2)CC1	nt	-7.5	-13.2	nt	nt
CCOC(=O)c1c(NC(=O)C(NCCN(C)C)c2ccccc2)sc2c1CCCC2 (stereo not given)	i	-6.7	-8.8	69.6*	45.8
COCCn1c(SCCOc2ccccc2)nc2ccccc2c1=O	i	2.4	0.4	67.0*	14.1
CC(C)C(=O)c1cc2c(cc1NC(=O)c1cccs1)OCCO2	i	-2.7	6.8	75.0*	-11.1
COc1ccc(Cl)cc1C(=O)Nc1ccccc1N1CCCCC1	i	-5.5	-11.7	56.8*	-4.1
O=C(Cc1ccc(Cl)cc1)Nc1ccc(CN2CCCCC2)cc1	i	2.2	1.1	55.5*	-3.5
Fc1ccc(Nc2nc(NCc3ccco3)c3ccccc3n2)cc1	i	10.0	16.2	85.9*	5.0
CCCCNc1nc2sc3c(c2c(=O)n1-c1cccc(Cl)c1)CCN(C)C3	?	-2.7	13.4	0.5	nt
Cc1ccc(S(=O)(=O)N2C[C@@H]3CCCC[C@@H]3[C@@H](C)[C@H]2c2cn(Cc3ccccc3)c3ccccc23)cc1	?	-0.2	2.8	2.7	nt
O=C(Nc1ccc2c(c1)OCCO2)c1ccc(Br)c(S(=O)(=O)N2CCOCC2)c1	i	6.2	-0.5	-2.8	nt
COc1ccc(/C=C/c2onc(C)c2S(=O)(=O)N2CCC(C(=O)N3CCC(C)CC3)CC2)cc1	?	-4.1	-2.1	76.1*	-14.3
Cc1ccc2oc(=O)n(CCOc3ccccc3C)c2c1	i	-0.5	-6.0	64.5*	-12.7
O=C(CCS(=O)(=O)c1ccccc1)N1CCCc2ccccc21	i	0.8	-3.7	73.5*	8.6
Cc1cccc(C)c1-n1nnnc1C(c1ccnc2ccccc12)N(CCN(C)C)Cc1ccccc1 (stereo not given)	i	-11.8	-18.3	-3.0	nt
CCN(CC)CCN(C(=O)c1cc2ccccc2cc1OC)c1nc2ccc(OC)cc2s1	i	-17.2	-35.8	65.0*	-3.9
CCc1cccc2c(C(=O)C(NCCOC)c3ccccc3)c[nH]c12 (stereo not given)	i	-9.1	-4.4	65.8*	-9.7
Cc1ccc(-c2cc(C(=O)N3CCOCC3)c3ccccc3n2)cc1	i	1.1	5.1	-0.8	nt
Cc1ccc(N(C)S(=O)(=O)c2cc(-c3cnc(C4CC4)o3)ccc2C)cc1	?	-1.5	-7.0	96.8*	43.6
COc1ccc([N+](=O)[O-])cc1Nc1c2ccccc2nc2ccccc12	nt	-13.3	-2.2	72.9*	73.2*
SMILES	Myeloid diff MLP	GC-B act	NPR1 activator	Exocytosis inh	Granule exo CP1
COc1ccc(OC)c(S(=O)(=O)Nc2ccc(O)c3ccccc23)c1	i	-5.3	-9.4	84.6*	-12.4
Cc1ccc(S(=O)(=O)c2cc3c(=O)n4ccccc4nc3n(C3CCCC3)c2=N)cc1	i	3.8	2.8	88.0*	-14.7
Clc1ccc(-c2c(C3=NCCCN3)nnn2-c2ccc(Cl)cc2)cc1	i	-18.5	-51.8	56.2*	-2.8
CCOC(=O)C1=CCN(S(=O)(=O)c2ccccc2Br)C1c1cccc(C)c1 (stereo not given)	i	-7.4	-7.2	-4.4	nt
COc1ccc(CC(=O)NCC2CCCN(Cc3ccc(OC(F)(F)F)cc3)C2)cc1 (stereo not given)	i	-11.7	-34.2	66.5*	-12.1
COc1ccc(NC(=O)c2cc(-c3ccccc3Cl)on2)cc1	i	-3.1	11.2	-3.1	nt
O=C(c1cc(-c2ccccc2)on1)N1CCC(Oc2cccnc2)CC1	nt	-5.7	-3.7	nt	nt
CC(=O)Nc1cccc(-c2cc(NC(C)=O)c3ncc(-c4cccc(C(F)(F)F)c4)n3c2)c1	i	8.6	4.3	17.2	nt
COc1cc(C(C)=O)ccc1OCCCN1CCC(Cc2ccccc2)CC1	i	-5.1	-4.7	64.2*	-9.9
COc1ccc(N2CCN(S(=O)(=O)c3ccc(-c4cc(C)no4)s3)CC2)cc1	i	3.2	2.0	-0.6	nt
COc1ccc(OCCOC(=O)c2nc3nccc(C)n3n2)cc1	i	-6.1	-1.9	58.0*	-3.8
CC(C)[C@H](NC(=O)N1CCOCC1)C(=O)N1CCC[C@H]1C(=O)NCc1ccccc1	nt	-2.5	0.4	nt	nt
C=CCSc1nc2c(C(=O)OCC)nnn2c2ccccc12	i	-3.0	-3.9	80.9*	0.0
COc1ccc(OC)c(Nc2c3ccccc3nc3ccccc23)c1	i	-17.2	-43.4	67.0*	-1.9
Cc1ccc2c(CN(C)Cc3ccc(OC(F)F)cc3)cc(=O)oc2c1C	i	0.4	1.2	83.5*	-12.3
CC[n+]1c(/C=C2\C=C(C)CC(C)(C)C2)sc2ccccc21	i	-2.2	6.0	5.2	nt
COc1cccc(-c2cnc3c(NC=O)cc(-c4ccccc4)cn23)c1	?	4.2	-6.5	96.6*	70.3*
